Shown are actives, neighbours in structure and some others; about 13% of the full set was active somewhere.
USP17 block – inhibitors of human USP17 deubiquitinase; A8MUK1; purified USP17, Ub-rhodamine cleavage fluorescence, 3 h; inhibition, % at 50 µM; 6.5% of 47,000 active; AID 1645855
OTUD3 block – blocks human OTUD3 ubiquitin-rhodamine cleavage; inhibition, % at 25 µM; 0.7% of 47,000 active; Q5T2D3; purified OTUD3, Ub-rhodamine fluorescence, 2 h
USP8 inh – blocks human USP8 ubiquitin-rhodamine cleavage | inhibition, % at 20 µM | P40818 | purified USP8, Ub-rhodamine cleavage fluorescence, 30 min | 4.2% of 47,000 active
USP28 inh – human USP28 deubiquitinase inhibition. purified USP28, Ub-rhodamine cleavage fluorescence, 30 min. AID 1645857. inhibition, % at 25 µM. 3% of 47,000 active
USP30 block – inhibitors of human USP30 deubiquitinase; Q70CQ3; purified USP30, Ub-rhodamine cleavage fluorescence; inhibition, % at 25 µM; 5.3% of 47,000 active; AID 1645860
Active calls of the source: *; . = no result given. Rule as the data show it: active = inhibition above about 30%; inactive = the rest.

SMILES	USP17 block	OTUD3 block	USP8 inh	USP28 inh	USP30 block
C=C(CC[C@@H](C)[C@H]1CC[C@@H]2[C@]1(C)C[C@@H](O)[C@@]13C[C@@]14C(=O)C[C@H](O)[C@@](C)(C(=O)O)[C@@H]4C(=O)C[C@]23O)C(C)C	35*	0	-9	32*	20
O=C(CCCn1c(=O)c2ccccc2n(CC(=O)N2CCN(c3ccccc3)CC2)c1=O)NCc1ccco1	.	6	36*	-4	-18
Cc1oc(C2CCN(C(=O)NC3CCCCC3)CC2)nc1C(=O)N1CCOCC1	-3	-2	4	.	.
COc1ccc(C(=O)N2CCC(Cc3nc(-c4ccc(F)cc4)no3)CC2)cn1	-2	1	-5	-3	-28
CC(=O)N1Cc2cc(C)ccc2OC2(CCN(CC(=O)N3CCCCC3)CC2)C1	-3	1	-3	-4	7
Cc1ccc(-c2cc(C(=O)Nc3ccc4c(c3)OCCO4)c3ccccc3n2)o1	39*	8	28	7	-41
COc1ccc(CCNC(=O)c2coc3ccccc3c2=O)cc1OC	29	8	2	4	11
Cn1c(SCc2ccccc2F)nnc1-c1ccc2c(c1)OCCCO2	1	5	-2	7	14
COc1cc2c(=O)n(CCC(=O)NC3CCCC3)c(=O)n(CC(=O)Nc3cccc(Cl)c3)c2cc1OC	42*	24	-29	18	24
O=C(Nc1ccc(Cl)cc1F)c1cc(-c2ccncc2)n[nH]1	67*	8	-2	25	74*
COc1ccc(-c2c3c4n(c(-c5ccc(Cl)c(Cl)c5)cn4c2C(=O)Nc2ccccc2Cl)CCCC3)cc1	-4	-9	6	-8	-18
COc1cc2nc(SCc3cnc(Cl)s3)n(Cc3ccco3)c(=N)c2cc1OC	-58	-79	-79	-69	-331
COc1ccc(NCc2nc3ccccc3n2Cc2ccccc2)cc1	64*	-4	90*	9	-30
CO\C=C(C(=O)OC)/C(C)=C\C=C\c1ccc(OCC=C(C)C)c(O)c1	40*	7	8	22	27
Cc1nn(-c2nc3ccccc3o2)c2c1C(c1cccc(F)c1F)CC(=O)N2 (configuration not stated)	27	22	15	16	32*
CCn1nnc2cc(C(=O)NCc3ccc4c(c3)OCO4)ccc21	-6	-9	-12	5	-19
O=C(CNC1Cc2ccccc2C1)Nc1ccccc1N1CCOCC1	13	2	46*	4	-1
c1ccc(-n2cc(-c3noc(-c4cccnc4)n3)nn2)cc1	20	8	20	7	28
O=C(Cn1ccc2ccn(Cc3ccccc3)c2c1=O)Nc1cccc(F)c1	49*	4	32*	3	18
COc1cc(OC)c2c(C)c(CC(=O)N3CCN(c4ncccn4)CC3)c(=O)oc2c1	3	2	0	-2	-1
Cc1ccc2c(c1)c(=O)c(C(=O)c1ccccc1)cn2CC(=O)Nc1ccc(C)c(Cl)c1	6	8	59*	6	26
CCOC(=O)C1(Cc2cc(-c3cccc(F)c3)no2)CCN(CC)CC1	-14	-17	1	-9	-27
Cc1ccc(-c2cc(C(=O)N(Cc3ccccc3)C3CCS(=O)(=O)C3)no2)cc1 (configuration not stated)	3	-3	5	3	10
O=S(=O)(c1ccc(F)cc1)N1CCC2(CC1)NCCN=C2NCc1ccccc1	-23	-8	-3	-10	-2
Cc1sc2ncn(CC(=O)N3CCc4ccccc43)c(=O)c2c1C	-63	-112	3	-133	-442
COc1ccc(OCCCC(=O)Nc2ccccc2-c2nc3ccccc3[nH]2)cc1	-20	-21	35*	-12	-123
Cc1ccc(C(=O)NCc2ccc(N3CCOCC3)nc2)cc1F	-30	1	-188	-6	-4
